# Data as given in PubChem BioAssay AID1347417 (National Center for Advancing Translational Sciences (NCATS), 2020).
# The whole screen tested about 120,000 compounds, of which about 5,300 (4.4%) were called active. Roughly 22% stayed inconclusive and do not appear here. The entries come from a sample that favours actives as a whole. Values without a mark were called inactive. Calls follow the shape of the dose curve; as a rule, active = well fitted inhibition curve with a large enough effect; inconclusive = small, poorly fitted or top-dose-only effect; inactive = no such curve, though single readings can be large or run the other way.
# Test: qHTS Primary assay for Inhibitors of Plasmodium falciparum Dd2 growth in vitro; also: nearly all actives have a fitted effect of over 65% in size;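 as to activity, negative = inhibition: plate controls were DMSO vehicle for no effect and reference drug for full effect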
# Conditions: P. falciparum Dd2 growth, SYBR Green, 72 h; series mostly up to 28.9 µM; activity, negative = inhibition: at the top concentration
# Outline: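 Infected erythrocytes (Dd2, 0.3% parasitemia, 2.5% hematocrit final) are added to compound in RPMI-1640/Albumax II medium, grown 72 h at 37C in low oxygen, then lysed with saponin/Triton-X containing SYBR Green and read by fluorescence.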
# Potency is read from the fitted curve at half-maximal effect.
Compound,"activity, negative = inhibition",outcome,Potency
Cc1noc(C)c1C(=O)N1CC(N(Cc2cccnc2)CC(C)C)C1,-2.89%,,
O=C(NCc1cccnc1)C1CCN(c2nc(-c3ccccc3)nc3c2CCC3)CC1,-6.78%,,
CCOC(=O)C1CCN(C(=O)c2cccc3c2CCN3C(=O)Nc2ccccc2)CC1,,,11.2 µM (active)
CN(Cc1cccn1C)Cc1ccnn1C,,inactive [at 44.1 µM],
CC(C)c1nc(-c2ccc(OC3CCN(C(=O)CCc4nc5ccccc5[nH]4)C3)cc2)no1 (stereo not given),,,1.26 µM (active)
CCOc1ccccc1C(=O)Nc1ccc2c(c1)N(C)C(=O)c1ccccc1S2,-8.57%,,
CN(Cc1nc2ccsc2c(=O)[nH]1)C(=O)C1NCCc2[nH]cnc21 (stereo not given),-11.4%,,
CC(=O)N1CC2(CCN(Cc3cccnc3)C2)Cc2ccccc21 (stereo not given),-11.2%,,
COc1cccc(NC(=O)C(=O)NCC(c2ccc3c(c2)OCO3)N2CCN(C)CC2)c1 (stereo not given),,,7.94 µM (active)
COc1ccc(NC(=O)Cn2c(=O)n(-c3ccccc3)c(=O)c3c2cc(C)n3C)cc1,64.6%,,
O=c1n(-c2ccncc2)nc2n1CCN([S+](=O)([O-])c1cccc(C(F)(F)F)c1)C2,21.7%,,
Cc1nc(-c2ccccc2)cc([C@H]2CN3CC[C@H]2C[C@@H]3CNC2CCN(C)CC2)n1,-10.6% [at 44.1 µM],,
COc1ccc(NC(=O)O[C@@H]2CO[C@H]3[C@@H]2OC[C@@H]3NC(=O)C2CCCCC2)cc1,-19.6% [at 44.1 µM],,
O=C(CN1CCCC1=O)NC1CCCc2nc(-c3ccccc3)ncc21 (stereo not given),-6.14%,,
COc1ccccc1-n1cc(C(=O)N2CCc3c(Cl)cccc3C2)cn1,-17.5%,,
CS(=O)(=O)c1cnc(NCCc2cnc[nH]2)nc1C1CCCNC1 (stereo not given),-2.1%,,
CCOc1ccc2c(n1)CCN(C(=O)Nc1ccc(OC)cc1C)C2,-3.34%,,
CCOc1ccc(C(=O)N2CCN(c3cc(-c4cccs4)[nH]n3)CC2)cc1,,inactive,
CNc1ccc(OC2CCN(C(=O)NCCc3ccccc3)CC2)nc1,,inactive,
COc1ccc(-c2cc([C@H]3CN4CC[C@H]3C[C@@H]4CNC(=O)C3CC3)n(C)n2)cc1OC,-12% [at 44.1 µM],,
CCOC(=O)c1c(NC(=O)Cc2coc3ccc(CC)cc23)sc2c1CCC2,6.52%,,
O=C1CO[C@H]2CN(C3CCC3)C[C@H]2N1Cc1ccc(OC(F)(F)F)cc1,,,10 µM (active)
Cc1cccc(-n2nc(-c3c(C)nc4scc(CC(=O)NCc5ccco5)n4c3=O)cc2C)c1C,,inactive,

Compound,"activity, negative = inhibition",outcome,Potency
COc1ccccc1/C=C/c1nc(C#N)c(NC(C)c2ccccc2)o1 (stereo not given),,,4.47 µM (active)
O=C(NC1CCCN(c2cc(-c3ccc(Cl)cc3)[nH]n2)C1)c1ccccc1F (stereo not given),-8.5%,,
COCC(=O)N(C1CCOCC1)C1CCN(S(=O)(=O)c2ccccc2C)CC1,,inactive,
O=C(CC1CCCC1)N1CCOc2ccc(CN3CCc4ccccc4C3)cc2C1,,,5.01 µM (active)
COc1ccccc1-c1cc([C@H]2CN3CC[C@H]2C[C@@H]3CNCc2cccc(C#N)c2)n(C)n1,,inactive [at 44.1 µM],
COc1ccc(Cl)cc1S(=O)(=O)N1CCCC(CNC(=O)c2ccco2)C1 (stereo not given),-19.5%,,
O=C(c1nc2c(o1)CCN(Cc1ccccc1F)CC2)N1CCOCC1,-19.4% [at 44.1 µM],,
O=C1CC2CCN(Cc3cccnc3)CC2CCN1 (stereo not given),9.65% [at 44.1 µM],,
O=C(CC1=C2CCCCC2NC1=O)Nc1ccccc1F (stereo not given),-8.8%,,
CN(Cc1ccc(-c2ccccc2)cc1)C(=O)c1ccccc1F,,inactive [at 44.1 µM],
COc1cccc(-c2nc(N3CCOCC3)cc3c2CN(CC2CC2)C3=O)c1,,,11.2 µM (active)
CCCCN(C)CCNC(=O)C1CCCN(S(=O)(=O)c2cccc3nsnc23)C1 (stereo not given),,,5.01 µM (active)
CCN1C(=O)CCN(C(=O)c2cnn(C)c2)CC12CCOCC2,8.57%,,
COc1cc2c(cc1OCc1ccncc1)NC(=O)C21CCN(c2ncccn2)CC1,,inactive [at 44.1 µM],
COCC(=O)NC[C@H]1CCN(Cc2cn(C)c3ccccc23)C[C@H]1N(C)C,,inactive,
COc1ccc(-c2cc(-c3ccc(F)cc3)nc3c2COc2ccccc2-3)cc1,,inactive,
CN(C)c1ccc(C(CNS(=O)(=O)c2cc(F)ccc2F)N2CCOCC2)cc1 (stereo not given),-17.8%,,
O=C(c1ccc(Cl)cc1)N1CCn2c(nn(-c3ccncc3)c2=O)C1,15%,,
CC1=C(c2ccc(Cl)cc2)S(=O)(=O)N=C1N1CCN(c2cc(C)ccc2C)CC1,,inactive,
CCOC(=O)c1ccc(NC(=O)CCS(=O)(=O)c2ccc3c(c2)oc(=O)n3C)cc1,25.6%,,
COc1ccc(-c2cc(CC3(N(Cc4ccc(CO)o4)Cc4ccc(CO)o4)COC3)no2)cc1,,inactive,
Cc1cccc(CC(=O)N2C[C@@H](COc3ccccc3)[C@H](C(N)=O)C2)c1,-26%,,
